Results on 60 molecules are retold here after PubChem BioAssay AID594 (National Center for Advancing Translational Sciences (NCATS), 2007).

Hit rate of the full screen: of about 59,000 compounds, about 30 (0.05%) were called active. Rule as the data show it: active = max dye-equivalent concentration above about 11 nM; inconclusive = between about 1.1 nM and that limit; inactive = weaker than that. This excerpt belongs to a sample that is enriched for actives.

The experiment in a line: qHTS Assay for Spectroscopic Profiling in Rhodamine Spectral Region. The conditions noted are these: Rhodamine-region fluorescence, 547/598 nm, Tris buffer; hits give high values. From the text: NIH Molecular Libraries Screening Centers Network [MLSCN] NIH Chemical Genomics Center [NCGC] […] Occasionally, the artifactual effect may originate from the compound#s own spectral or other biophysical properties which generally tend to track its assay concentration. Pre-screening/profiling the library with respect to the compounds# spectral properties should help one exclude false positives early on. While the most informative fluorescent profiling data set is obtained by performing a full excitation and emission scan of each well by using a monochromator-based plate reader, such an approach is practical only on a very limited scale as scanning each well requires long time. An alternative approach, applied here, is to perform plate reader scans using selected excitation and emission wavelength pairs to generate a multidimensional relational database that correlates compound concentration and the respective relative fluorescence intensity at a given wavelength set. A standard curve of rhodamine present on each plate as six-point concentration series, was used to compute a normalized fluorescence response, termed dye-equivalent concentration, for each compound at each concentration.
NCGC Assay Protocol Summary: Buffer: 100 mM Tris buffer, pH 8.0 Dye standard plate: The wells in columns 1 through 4 of a Kalypsys polypropylene 1536-well compound plate were filled with standard solutions of fluorophore corresponding to the spectral region of interest. Solutions of rhodamine were placed in the following wells: E1, F1: 3 mM, E2, F2: 300 uM, E3, F3: 30 uM, E4, F4: zero (DMSO), G1, H1: 3 uM, G2, H2: […], G3, H3: 300 nM, G4, H4: zero (DMSO). Assay Steps: Six uL of buffer were dispensed to 1536-well Greiner black plates. Compounds and dye standards (23 nL) were transferred via Kalypsys PinTool. The plates were incubated for 15 min at room temperature, and then read on ViewLux (Perkin-Elmer) High-throughput CCD imager using 547 nm and 598 nm excitation and emission filter set. Keywords: NIH Roadmap, MLSCN, MLI, MLSMR, qHTS, NCGC, Rhodamine , Fluorescent Profiling.
Regarding `Cc1nc2cc(-c3ccc(F)cc3)nn2c(N2CCOCC2)c1C`, the max dye-equivalent concentration entry is “inactive”.

For `CCC(C)(C)n1nnnc1C(c1cccs1)N1CCN(c2nc3ccccc3s2)CC1` (stereo not given), the max dye-equivalent concentration entry was “inactive”.

With `CC(=O)c1ccc(-n2nnnc2SCC(=O)N2CCN(C(=O)c3ccco3)CC2)cc1`, the max dye-equivalent concentration result was “inactive”.

Regarding `CN1CCN(c2ncc3nc(-c4ccc(Cl)cc4)c(=O)n(-c4ccccc4)c3n2)CC1`, the max dye-equivalent concentration result is “inactive”.

Regarding `Cc1cccc(OCc2nnc(SCc3nc4cc(C(F)(F)F)ccc4c(=O)[nH]3)o2)c1`, the max dye-equivalent concentration entry was “inactive”.

For `CC(C)NC(=O)N1CC[C@@]2(CCCN(C(=O)c3cccc(F)c3)C2)C1`, the max dye-equivalent concentration result was “inactive”.

`Cc1ccc(-n2nc3c(c2NC(=O)c2ccc4c(c2)OCO4)CSC3)c(C)c1`: the max dye-equivalent concentration result is “inactive”.

For the molecule `NC(=O)CSc1oc(-c2cccs2)nc1S(=O)(=O)c1ccccc1`, the max dye-equivalent concentration result was “inactive”.

For `OCc1n[nH]c(CO)n1`, the max dye-equivalent concentration result is “inactive”.

As for `Nc1nonc1-c1noc(-c2ccc(Br)o2)n1`, the max dye-equivalent concentration entry is “inactive”.

Take `CC1CC(c2ccccc2)n2nc(NC(=O)c3cccs3)nc2N1` (stereo not given): the max dye-equivalent concentration result is “inactive”.

`O=C(Nc1c(-c2ccccc2)nc2c(Br)cc(Br)cn12)c1ccco1`: the max dye-equivalent concentration entry is “inactive”.

Take `O=C(Nc1ccccc1)Nc1ccccc1C(=O)NCc1ccco1`: the max dye-equivalent concentration entry was “inactive”.

For the molecule `O=S(=O)(c1ccc(Sc2nnc3ccccn23)nc1)N1CCOCC1`, the max dye-equivalent concentration result is “inactive”.

`Oc1ccc(Cn2cc[nH]c2=S)cc1`: the max dye-equivalent concentration result is “inactive”.

As to `CCCCCOC(=O)NCCOC(=O)Nc1ccc(C(=O)OCC)cc1`, the max dye-equivalent concentration entry was “inactive”.

Regarding `Cc1ccc(Cn2nnc3c(=O)n(CC(=O)N4CCCCC4)cnc32)cc1`, the max dye-equivalent concentration result is “inactive”.

On to `Cc1ccsc1C(C(=O)NC1CCCCC1)N(C(=O)Cc1cccs1)C1CC1` (stereo not given), for which the max dye-equivalent concentration result is “inactive”.

Consider `Cn1c(=O)c2c(ncn2CC(=O)N2CCN(c3ccccc3)CC2)n(C)c1=O`, for which the max dye-equivalent concentration entry is “inactive”.

Turning to `Cc1nc2ccc(S(=O)(=O)NCC(=O)NCCN3CCCCC3C)cc2s1` (stereo not given), the max dye-equivalent concentration entry was “inactive”.

As for `CC(=O)NC(Cc1ccc(F)cc1)C(=O)O` (stereo not given), the max dye-equivalent concentration entry was “inactive”.

For `O=C(NCc1ccccc1)C1C(=O)N(Cc2ccccc2)C(=O)C1C1(O)CCCC1` (stereo not given), the max dye-equivalent concentration entry is “inactive”.

Turning to `CC1CCCC(NC(=O)CN2CCN(Cc3ccc(Cl)cc3)C2=O)C1C` (stereo not given), the max dye-equivalent concentration entry was “inactive”.

Regarding `COc1ccc(Cl)cc1S(=O)(=O)Nc1cccc(C(=O)O)c1`, the max dye-equivalent concentration result was “inactive”.

`CCNc1nc(N)nc(Oc2ccc(OCC)nn2)n1`: the max dye-equivalent concentration result was “inactive”.

Consider `CCCC(=O)Nc1nnc(CC(=O)OCC)s1`, for which the max dye-equivalent concentration entry is “inactive”.

On to `CCc1ccccc1NC(=O)CSc1nnc([C@@H](NC(=O)OC(C)(C)C)C(C)CC)o1` (stereo not given in full), for which the max dye-equivalent concentration result is “inactive”.

As for `CC(=O)Nc1ccc(S(=O)(=O)N2CCN(CCCOc3cc(C)ccc3C)CC2)cc1`, the max dye-equivalent concentration result was “inactive”.

Turning to `CN(c1ccccc1)c1ccc(/C=c2\s/c(=C(/C#N)C(=O)C(C)(C)C)n(Cc3ccco3)c2=O)cc1`, the max dye-equivalent concentration was 36 nM (active).

In the case of `O=C(c1csnn1)N1CCC[C@@]2(CCN(c3cccc(-c4ccccc4)c3)C2)C1`, the max dye-equivalent concentration result is “inactive”.

`CC(=O)O[C@]1(C(C)=O)CC[C@@H]2[C@@H]3C=C(C)C4=CC(=O)CC[C@@]4(C)[C@H]3CC[C@]21C`: the max dye-equivalent concentration result was “inactive”.

For `CCOc1ccc(NCCC(=O)c2ccc3c(c2)OCO3)cc1`, the max dye-equivalent concentration entry was “inactive”.

As to `CCOC(=O)C1=C(CNC2CCCCC2)NC(=O)NC1c1cc(C)ccc1C` (stereo not given), the max dye-equivalent concentration result is “inactive”.

For the molecule `c1ccc2c(CNn3cnnc3)cccc2c1`, the max dye-equivalent concentration entry is “inactive”.

For the molecule `O=C(Nc1nc2cc3c(cc2s1)OCCO3)c1cccc(S(=O)(=O)N2CCOCC2)c1`, the max dye-equivalent concentration entry is “inactive”.

For `CCOCCN(C=O)c1cccc(OC)c1`, the max dye-equivalent concentration result was “inactive”.

With `CCOC(=O)COc1ccc(Cl)cc1C1NC(=O)NC(C)=C1C(C)=O` (stereo not given), the max dye-equivalent concentration result is “inactive”.

Consider `COCCn1c(=O)c(CCc2ccccc2)nc2cnc(N3CCNCC3)nc21`, for which the max dye-equivalent concentration result was “inactive”.

For `COc1ccc(-c2cc3ccc(OCc4nn[nH]n4)cc3oc2=O)cc1`, the max dye-equivalent concentration entry was “inactive”.

For the molecule `CCOc1ccccc1/C=c1\sc2nc(-c3ccco3)nn2c1=O`, the max dye-equivalent concentration entry is “inactive”.

On to `Cc1cc2nc(-c3ccc(NC(=O)c4cccnc4)cc3)oc2cc1C`, for which the max dye-equivalent concentration result is “inactive”.

`Cc1ccc(SCc2cc(=O)[nH]c(N3CCCCC3)n2)cc1`: the max dye-equivalent concentration entry is “inactive”.

Regarding `CNC(=O)c1cc2c(ccc3ccccc32)oc1=N`, the max dye-equivalent concentration result is “inactive”.

As for `CC1C=CCC2C(=O)N(c3cccc(C(=O)N4CCCCCC4)c3)C(=O)C12` (stereo not given), the max dye-equivalent concentration entry was “inactive”.

For `O=C(O)[C@@H]1CCCN1c1ncnc2sc3c(c12)CCC3`, the max dye-equivalent concentration result is “inactive”.

Consider `C[C@H](NC(=O)OC(C)(C)C)c1nnc(SCC(=O)Nc2ccc(Br)cc2)o1`, for which the max dye-equivalent concentration entry is “inactive”.

Take `O=C(c1cnccn1)N1CCC2(CCCN(Cc3ccccc3)C2)CC1`: the max dye-equivalent concentration entry was “inactive”.

For the molecule `CCC(=O)Nc1ccccc1N1CCN(S(C)(=O)=O)CC1`, the max dye-equivalent concentration result was “inactive”.

Consider `Cc1ccc(C(=O)Nc2ccccc2C(=O)NC2CCCCC2)cc1S(=O)(=O)N1CCOCC1`, for which the max dye-equivalent concentration result is “inactive”.

For the molecule `CCOC(=O)CSc1nc2c(sc(=S)n2CCc2ccccc2)c(=O)n1Cc1ccco1`, the max dye-equivalent concentration result was “inactive”.

Consider `O=C(O)c1cscn1`, for which the max dye-equivalent concentration entry was “inactive”.

For the molecule `Cn1c(SCC(=O)Nc2cccc(O)c2)nnc1-c1ccc(S(=O)(=O)N2CCOCC2)cc1`, the max dye-equivalent concentration entry was “inactive”.

For the molecule `Cc1oc(-c2cccc(Cl)c2)[n+]([O-])c1C`, the max dye-equivalent concentration entry was “inactive”.

With `Cc1ccccc1N1CC(c2nc3ccccc3[nH]2)CC1=O` (stereo not given), the max dye-equivalent concentration result is “inactive”.

As for `O=C(CN(CC1CCCO1)C(=O)CNS(=O)(=O)c1ccccc1)NCc1ccccc1` (stereo not given), the max dye-equivalent concentration entry is “inactive”.

For `COc1ccc(C)cc1NC(=O)CSc1nc(SC)ns1`, the max dye-equivalent concentration result was “inactive”.

`O=C(O)CCC(=O)Nc1ccc(N2CCOCC2)cc1`: the max dye-equivalent concentration entry is “inactive”.

`O=C1OC(NC(=O)c2ccccc2)C(N2CCOCC2)=C1Cl` (stereo not given): the max dye-equivalent concentration entry is “inactive”.

Turning to `O=C(Nc1cccnc1)c1noc2c1CCCCC2`, the max dye-equivalent concentration result was “inactive”.

`S=c1[nH]nc(SCc2ccccc2Cl)c2[nH]cnc12`: the max dye-equivalent concentration entry is “inactive”.
